Assay in all cases: yeast three-hybrid, YBZ-1, SC-Leu-His + 0.5 mM 3-AT, 4 days
Conditions in all cases: tags: N-Gal4 AD-HA kept; label: inside an RPR1-promoter hybrid RNA with tandem MS2 sites; ssRNA

The target of one test is PUM1 PUF domain R1-RSQ (Homo sapiens, UniProt Q14671 828-1176, S863R;R864S). The method in brief:
(§1)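 A centromeric plasmid in strain YBZ-1 co-expressed Pumilio-1 PUF domain libraries, randomized at the three base-contacting residues of each repeat, with matching RNA elements; the strain carries a LexA–MS2 coat fusion and a HIS3 reporter. After four days on SC-Leu (input) or SC-Leu-His + 0.5 mM 3-AT (selection), the repeat regions were PCR-amplified and Illumina-sequenced. The interaction score is the log change in variant frequency from input to selection, using log2 and a pseudocount of 1 where absent.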

The next test has as its target PUM1 PUF domain R1-SWR (Homo sapiens, UniProt Q14671 828-1176, R864W;Q867R). The method in brief:
as §1

A further test deals with PUM1 PUF domain R5-ARK (Homo sapiens, UniProt Q14671 828-1176, C1007A;Q1011K). In short, it runs like this: as §1
The target of the next test is PUM1 PUF domain R7-RCR (Homo sapiens, UniProt Q14671 828-1176, S1079R;N1080C;E1083R). The method in brief: as §1
The target of the next test is PUM1 PUF domain R8-QWK (Homo sapiens, UniProt Q14671 828-1176, N1122Q;Y1123W;Q1126K). In short, it runs like this:
as §1

In the next test the target is T1, PUM1 PUF domain R6-LWT (Homo sapiens, UniProt Q14671 828-1176, N1043L;Y1044W;Q1047T).
T1 sequence: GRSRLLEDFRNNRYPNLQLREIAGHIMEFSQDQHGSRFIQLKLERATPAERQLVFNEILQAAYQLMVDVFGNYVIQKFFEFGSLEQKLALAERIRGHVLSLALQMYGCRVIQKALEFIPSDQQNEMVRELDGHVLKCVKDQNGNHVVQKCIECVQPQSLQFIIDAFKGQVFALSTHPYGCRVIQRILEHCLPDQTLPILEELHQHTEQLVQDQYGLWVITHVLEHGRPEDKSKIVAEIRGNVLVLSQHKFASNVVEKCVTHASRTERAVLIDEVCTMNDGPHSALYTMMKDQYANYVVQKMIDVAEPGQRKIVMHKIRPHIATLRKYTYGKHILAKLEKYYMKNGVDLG
In short, it runs like this: as §1

Take “GGCUAGAACUAGUGGAUCCCCCGGCGCCCGGCGGCUCGAGCCCGGGUAAGUGUAAAUUGUCUGCAUGCCGCCGGGCGCCAUGCCUGCAGGUCGACUCUAGAAAACAUG”: the figures for the binding signal with PUM1 PUF domain R1-RSQ and with PUM1 PUF domain R1-SWR were 5.08 log2 enrichment (interaction score) and 0.84 log2 enrichment (interaction score), respectively.
In the case of “GGCUAGAACUAGUGGAUCCCCCGGCGCCCGGCGGCUCGAGCCCGGGUAAGUGUCAAUAGUCUGCAUGCCGCCGGGCGCCAUGCCUGCAGGUCGACUCUAGAAAACAUG”, the binding signal in the test with PUM1 PUF domain R5-ARK is 0.39 log2 enrichment (interaction score).
For “GGCUAGAACUAGUGGAUCCCCCGGCGCCCGGCGGCUCGAGCCCGGGUAAGUUUAAAUAGUCUGCAUGCCGCCGGGCGCCAUGCCUGCAGGUCGACUCUAGAAAACAUG”, the binding signal in the test with PUM1 PUF domain R7-RCR was 5.68 log2 enrichment (interaction score).
Turning to “GGCUAGAACUAGUGGAUCCCCCGGCGCCCGGCGGCUCGAGCCCGGGUAAGUCUAAAUAGUCUGCAUGCCGCCGGGCGCCAUGCCUGCAGGUCGACUCUAGAAAACAUG”, the binding signal with PUM1 PUF domain R7-RCR was 4.6 log2 enrichment (interaction score).
For “GGCUAGAACUAGUGGAUCCCCCGGCGCCCGGCGGCUCGAGCCCGGGUAAGGGUAAAUAGUCUGCAUGCCGCCGGGCGCCAUGCCUGCAGGUCGACUCUAGAAAACAUG”, the binding signal with PUM1 PUF domain R8-QWK is 3.09 log2 enrichment (interaction score).
Take “GGCUAGAACUAGUGGAUCCCCCGGCGCCCGGCGGCUCGAGCCCGGGUAAGUGAAAAUAGUCUGCAUGCCGCCGGGCGCCAUGCCUGCAGGUCGACUCUAGAAAACAUG”: the binding signal with PUM1 PUF domain R6-LWT is 2.9 log2 enrichment (interaction score).
